The text below walks through data of PubChem BioAssay (NCI).

Compounds without any hit were thinned out: in the full panel of roughly 83,000, 20% have a hit.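 Cell lines were cultured in 96-well plates, exposed to a single compound concentration, and assessed for percent growth 48 hours later.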 Unmarked numbers belong to inactive results. The source made the active and inactive calls. Rule for the calls: active = growth percent below 10; inactive = the rest.

The test relates to HL-60(TB) leukemia. In words: NCI-60 one-dose screen, 48 h (100 = growth as untreated, 0 = no growth, -100 = all killed). Particulars: 10 µM unless noted.
As for `Cc1nn(-c2ccc([N+](=O)[O-])cc2)c2ncnc(NCCc3ccccc3)c12`, the growth is 65.9%. As to `O=C(/C=C/c1ccc(Cl)cc1)c1ccc(-n2cc(CN3CCN(c4cc5c(cc4F)c(=O)c(C(=O)O)cn5C4CC4)CC3)nn2)cc1`, the growth was 99%. For the molecule `O=c1oc2c(cc1-c1ccc(F)cc1)C(O)Oc1ccccc1-2` (stereo unspecified), the growth was 101%. As for `O=c1[nH]c(N2CCOCC2)nc2scc(-c3ccccc3)c12`, the growth is 103%. Consider `CCCCNc1nc(NN2C(=O)c3cccc4cccc(c34)C2=O)nc(-n2cnc3ccccc32)n1`, for which the growth is 94.2%.

`c1ccc2c(c1)nc(CN1CCOCC1)n1cc(N3CCCC3)nc21`: the growth was 83.4%. In the case of `COc1ccc2sc3c(NCCO)nc4ccccc4c3c(=O)c2c1`, the growth was 104%. Take `COC(=O)[C@]12CC[C@@H](C)[C@H](C)[C@@H]1C1=CC[C@@H]3[C@@]4(C)C(C=O)=C[C@@](C)(COS(C)(=O)=O)C4=CC[C@@]3(C)[C@]1(C)CC2`: the growth is -34.8% (active). As for `O=C(Nc1cccc2c1CCCC2)c1cc2ccccc2cc1O`, the growth is 14.9%. Consider `O=C(O)C1[S][Sb]([CH](C(=O)O)[CH](C(=O)O)[Sb]2[S]C(C(=O)O)C(C(=O)O)[S]2)[S]C1C(=O)O` (stereo unspecified), for which the growth was 94.3%. Turning to `CCCN1C(=O)N(CCC)C2C1NN=c1s/c(=C3\C(=O)N(C(C)C)c4ccccc43)c(=O)n12` (stereo unspecified), the growth was 0.788% (active). Turning to `NC(=O)c1c(NC(=O)c2ccc(C(F)(F)F)cc2Cl)sc2c1CCC(=O)C2`, the growth is -12.9% (active). With `CCN(Cc1ccc(CN(CC)C(=O)C(Cl)(Cl)Cl)cc1)C(=O)C(Cl)(Cl)Cl`, the growth was 6.38% (active). Under `O=C(Nc1ccccc1O)c1ccc(CNC(=O)c2ccsc2Nc2ccnc(C(F)(F)F)c2)cc1` stands 7.44% (active); under `C/C(=N\Nc1nc2ccccc2s1)c1ccncn1`, -19.9% (active).

As to `O=C(Nc1nc(-c2ccccc2)cs1)c1cc(-c2ccc(Br)cc2)nc2ccccc12`, the growth is 31.5%.

As for `Nc1cc2ccncc2c2ccccc12`, the growth was 90%. Regarding `COc1cc(-c2cc(/C=C/C(=O)c3ccc(Cl)c(Cl)c3)[nH]n2)cc(OC)c1OC`, the growth is 87.3%. On to `O=c1ccc(N=Nc2ccccc2)ccc1Cl`, for which the growth is 42.8%.

As to `Cc1nc2sc(C(=O)Nc3ccccc3)c(N)c2cc1C(C)O` (stereo unspecified), the growth was -2.23% (active). For `N#C/C(=C\c1ccc(Br)cc1)n1nnc2ccccc21`, the growth was 2.58% (active). For `COc1ccc(/C=c2\nc3n(-c4ccccc4)c4nc5c6c(sc5c(=N)n4n-3c2=O)CCCC6)cc1`, the growth was 101%. Consider `COc1cc(C2CC(c3ccccc3)=NN2C=O)ccc1Oc1nc2c(c(=O)n(C)c(=O)n2C)n1C` (stereo unspecified), for which the growth is 101%. Turning to `Cc1cc(Cl)nc(N(CCCNc2ccnc3cc(Cl)ccc23)Cc2ccccn2)n1`, the growth was 12%. With `CCc1ccc(C(=Nc2ccc(N(C)C(=O)CN3CCN(C)CC3)cc2)c2c(O)[nH]c3ccc(C(=O)OC)cc23)cc1`, the growth is -67% (active). As to `O=c1oc2cc(OS(=O)(=O)c3ccccc3)ccc2c2c1CCCCC2`, the growth is 18.6%.
